Compound activity (PubChem BioAssay)
The list is not random: actives were taken first. Their share in the collection is about 5.9%.
TGFb inhibitor – blocks TGF-b signaling. AID 588855. 1.2% of 410,000 active. Potency, µM (doses to about 46.1 µM), inactives show at the highest dose activity, negative = inhibition, hits mostly inhibitors. HepG2 CAGA-GFP TGF-b/SMAD3 reporter, GFP fluorescence, 18 h; TGF-beta stimulated, 500 pg/mL final; also: % is scaled to controls: 0 for no effect and ±100 for the full control effect; nearly all actives have a fitted effect of over 65% in size
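TGF-beta reporter screen: HEPG2 CAGA-GFP, 1% FBS, 500 pg/mL TGF-beta final, 18 h; per-cell GFP summed per well; curves fitted and categorized by class.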
HepG2 viability – kills HepG2 cells in TGF-b inhibitor counter-screen. HepG2 CAGA-GFP viability, ATP luminescence, 18 h. 0.76% of 410,000 active. Potency, µM (doses to about 46.1 µM), for inactives: top-dose activity change, negative = cytotoxicity, most hits filed as cytotoxic. AID 588856
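HepG2 CAGA-GFP cells (1000/well, DMEM with 1% FBS) received compound, then TGF-beta at 500 pg/mL final, and were incubated 18 hours at 37 degrees C. Viability was read by CellTiter-Glo luminescence. Media-only wells were set as complete cell-killing and DMSO as no toxicity.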
KB-V1 MDR tox – kills drug-selected multidrug resistant KB-V1 cells | Potency, µM (highest dose often 46.1 µM), most hits filed as cytotoxic | KB-V1 MDR cells viability, CellTiter-Glo, 72 h | 3.4% of 400,000 active; also: % is scaled to controls: 0 for no effect and ±100 for the full control effect; nearly all actives have a fitted effect of over 60% in size
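Following 72 h at 37 degrees C with compound, KB-V1 cell viability was read by CellTiter-Glo luminescence, medium being phenol-red-free DMEM plus 10% FBS; concentration-response parameters came from normalized, curve-fitted qHTS data.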
ATXN2 expr inh – inhibitors of ATXN2 expression; 0.72% of 360,000 active; Potency, µM (doses to about 57 µM), without a hit: at the top dose activity change, negative = inhibition, hits mostly inhibitors; HEK-293 ATXN2-luciferase reporter, luminescence, 24 h; also: % is scaled to controls: 0 for no effect and ±100 for the full control effect; nearly all actives have a fitted effect of over 55% in size
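ATXN2-luciferase reporter cells (luciferase flanked by upstream and downstream ATXN2 gene portions) were treated 24 h at 37 °C with compounds at up to 57 uM. SteadyGlo luminescence gave expression; GF-AFC fluorescence gave viability.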
KB-3-1 tox – kills parental KB-3-1 adenocarcinoma cells; AID 1347075; 1.4% of 400,000 active; Potency, µM (doses to about 46.1 µM), actives largely listed as cytotoxic; KB-3-1 viability, CellTiter-Glo ATP luminescence, 72 h; also: % is scaled to controls: 0 for no effect and ±100 for the full control effect; nearly all actives have a fitted effect of over 60% in size
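Parental KB-3-1 adenocarcinoma cells in phenol-red-free DMEM with 10% FBS were pin-treated with compounds at several concentrations, incubated 72 h at 37 °C, and viability read by CellTiter-Glo luminescence; concentration-effect curves were fitted after normalization.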
S2 tox – cell viability loss in ATXN counter-screen | S2 cells (HEK-293 line with an ATXN2-luciferase reporter) viability, CellTiter-Fluor protease fluorescence, 24 h | Potency, µM (doses to about 56.7 µM), hits mostly cytotoxic | 0.49% of 400,000 active; also: nearly all actives have a fitted effect of over 40% in size
* marks the source's active call; other numbers are inactive results; i = inactive; ? = inconclusive; . = no result given; ! = not confirmed by another sample. Calls follow the shape of the dose curve; as a rule, active = well fitted curve in the direction sought with a large enough effect; inconclusive = small, poorly fitted or top-dose-only effect, or another doubt; inactive = no such curve, though single readings can be large; an effect the other way counts as inactive or inconclusive. Potency is read from the fitted curve at half-maximal effect.

SMILES | TGFb inhibitor | HepG2 viability | KB-V1 MDR tox | ATXN2 expr inh | KB-3-1 tox | S2 tox
Cc1ccc(C)c(C(=O)CCC(=O)N2CCN(c3cccc(C(F)(F)F)c3)CC2)c1 | 11µM* | -49% | i | -17% | i | i
O=C(Nc1ccccc1N1CCCCC1)c1ccc(F)c(S(=O)(=O)N2CCOCC2)c1 | 2% | 0% | i | -35% | ? | i
C=C1C=C(C(F)F)n2ncc(C(=O)Nc3ccc(N(CC)CC)cc3)c2N1 | 21% | 8% | i | . | ? | .
Cc1cccc(NC(=O)CSc2nc(=O)n(CCN3CCOCC3)c3c2CCC3)c1 | -4% | -11% | . | . | . | .
O=C1CSC(=Nc2cccc(C(=O)O)c2)N1 | 10% | -1% | i | 10% | i | i
Cc1ccc(NC(=O)C2CCN(c3nnc(C)c4c(C)n(-c5ccccc5)nc34)CC2)cc1Cl | ? | 8% | i | 2% | i | i
CC(C)(C)c1ccc(C(=O)C[n+]2ccc(Cl)c3ccc(Cl)cc32)cc1 | ? | -55% | ? | . | 0.26µM* | .
Cc1ccc(C)c(N2CCN(CCCNC(=O)C3COc4ccccc4C3)CC2)c1 (stereo not given) | ? | -82% | . | . | . | .
CC(C)N(C(=O)CSc1nnc(NC(=O)c2cccs2)s1)C(C)C | -6% | -3% | 23µM* | 1% | i | i
CCCCn1c2c(c(=N)c3ccccc31)CCC2 | -16% | 0% | i | -7% | ? | i
CNC(=O)c1cccc(-c2ccc3c(N4CCOC[C@H]4C)nc(N4CCOC[C@H]4C)nc3n2)c1 | . | . | . | -32% | . | .
CCCCC(=O)NC(c1ccc(Cl)cc1Cl)c1ccc2cccnc2c1O (stereo not given) | ? | -60% | ? | ? | 3.3µM* | i
N=c1c2c(-c3ccccc3)c(-c3ccccc3)n(Cc3ccccc3)c2ncn1CCO | ? | -53% | 18µM* | ? | i | 8.9µM*
Cc1cc(C)c(CN2CCN(CCCn3cnc(C(=O)Nc4ccc(C)c(C)c4)n3)CC2)c(C)c1 | ? | 18µM* | i | ? | i | .
O=C(N1CCN(c2cccc(Cl)c2)CC1)C1(c2cccs2)CCOCC1 | -14% | -43% | 4.6µM* | -22% | ? | i
CCN(CC)C(=O)[C@H]1CC(CC(=O)NC/C=C(\C)CCC=C(C)C)C(=O)N2CCc3c([nH]c4ccccc34)[C@]12C (stereo not given in full) | 16µM* | -104% | i | ? | i | ?
CCn1c(C)nnc1SCC(=O)Nc1ccc(OC)cc1 | -5% | 6.3µM* | i | . | i | i
CNc1ncc(-c2nnnn2-c2ccccc2)c(-c2ccccc2)n1 | 0% | -2% | 21µM* | . | i | ?
COc1cn(CC(=O)Nc2ccc(F)cc2)c(CN2CCCCC2)cc1=O | 4% | 3% | . | . | . | .
Cc1ccc(-c2noc(CCCC(=O)NCC3CCCO3)n2)cc1 (stereo not given) | -4% | -7% | i | -30% | i | i
O=C(OCc1ccccc1)N1CCN(/[N+]([O-])=N/Oc2ccc([N+](=O)[O-])cc2[N+](=O)[O-])CC1 | ? | -108% | . | . | . | .
COc1ccc(CN2CCOc3c(cc(-c4cccc(OC)n4)cc3OC)C2)c(O)c1 | . | . | . | . | . | i
COc1ccc(CN2C[C@@H](CO)O[C@@H](n3cnc4c(NCCN(C)C)ncnc43)C2)cc1 | ? | -16% | i | -2% | i | i
CCCN(CC(=O)Nc1ccc(C)cc1Br)CC(=O)Nc1ccc(F)c(F)c1F | ? | 3% | 8.2µM* | -6% | i | ?
CC1(C)NC(=O)N(CCOCCOc2ccc3ccccc3c2Br)C1=O | -18% | -22% | 21µM* | 56% | i | ?
SMILES | TGFb inhibitor | HepG2 viability | KB-V1 MDR tox | ATXN2 expr inh | KB-3-1 tox | S2 tox
CC(C)N(CC#CCC(O)(c1ccccc1)c1ccccc1)C(C)C | -2% | 7% | 13µM* | 0% | i | i
O=C(Oc1ccc(N(Cc2cccs2)C2=NS(=O)(=O)c3ccccc32)cc1)c1ccccc1 | 12% | -15% | 16µM* | -7% | i | i
O=C(N/N=C/c1ccc(Cl)cc1Cl)c1ccc2nc[nH]c2c1 | -26% | -25% | i | . | i | i
CCOC(=O)C1=C(O)/C(=C/c2cn(CC(=O)NCC3CCCO3)c3ccccc23)SC1=Nc1ccc(C)cc1 (stereo not given) | 37% | -30% | i | 10µM* | i | ?
O=C(COc1ccccc1Br)NCCc1nc2ccccc2[nH]1 | -19% | -12% | 15µM*! | 7% | i | ?
Cc1cc(C(=O)CSc2nnnn2-c2ccc(O)cc2)c(C)n1Cc1ccc2c(c1)OCO2 | ? | -1% | 15µM* | -6% | ? | i
O=C(C1CCC(Cn2c(=O)c3sccc3n(Cc3ccccc3)c2=O)CC1)N1CCCCC1 (stereo not given) | ? | -23% | i | -7% | i | i
Cc1ccc(OCC(=O)N2N=C(c3cccnc3)CC2(O)C(F)(F)F)cc1C (stereo not given) | -16% | -1% | i | -1% | i | i
Cc1ccc(NC(=O)CCCc2nnc3n(C)c(=O)c4sccc4n23)cc1F | -5% | -11% | i | -18% | i | i
COc1ccc(CC(=O)Nc2ccccc2-c2ccccc2)cc1OC | -2% | -7% | 15µM* | -26% | ? | i
COc1ccc(CC(=O)N2CCc3cc(OC)c(OC)cc3C2COc2ccc(OC)cc2)cc1 (stereo not given) | -4% | -52% | ? | -4% | i | i
CCOC(=O)C1CCCCN1C(=O)c1ccc(-n2cc(NC(=O)c3cccnc3)cn2)cc1 (stereo not given) | . | . | . | . | . | i
O=C(CCS(=O)(=O)Cc1ccccc1F)N1CCc2ccccc2C1 | ? | -3% | i | 1% | i | i
CC(C)N(C(=O)c1ccc2nc(-c3ccccc3)c(-c3ccccc3)nc2c1)C(C)C | ? | 23% | 23µM* | -15% | ? | i
O=C(Cn1c(-c2cccs2)cc2cc(F)ccc21)NCCc1ccc(Cl)cc1 | -21% | -2% | i | -4% | i | i
C[C@@H](C(=O)NC1CCN(Cc2ccccc2)CC1)N1C(=O)N2CCc3c([nH]c4ccccc34)[C@@]2(C)C1=O | ? | -27% | i | -26% | i | i
CCn1c2ccccc2c2cc(NC(=O)COC(=O)Cc3cn4ccsc4n3)ccc21 | ? | 1% | i | 28µM* | i | i
COCCCN=C1NN=C(c2cc(C)n(Cc3ccco3)c2C)CS1 | ? | -22% | ? | 0% | ? | i
Cc1cccc(Oc2nc(-c3ccccn3)nc3ccccc23)c1 | ? | 11µM* | ? | -8% | i | ?
